Assay results published in ChEMBL document CHEMBL4513216, “Probing the Open Global Health Chemical Diversity Library for Multistage-Active Starting Points for Next-Generation Antimalarials” (ACS Infect Dis, 2020).
Screen size: about 69,000 compounds; about 8,600 (12%) showed an effect of 50% or more. For the sample, strong results were picked, then their nearest neighbours and some compounds at random.

What follows are compounds tested on Plasmodium berghei (assay: Screen against P. berghei liver stage (PbLuc), transformed with Luciferase, at 10uM). Details: tested at 10 uM.
Type: functional, HepG2

SMILES | INHIBITION [%]
CCCn1nccc1-c1cnc(CC2CCN(C(C)=O)C2)cn1 (stereo unspecified) | 19.3
O=C1CCCc2[nH]c(=O)c(C(=O)N(Cc3ccsc3)C3CC3)cc21 | 26.43
O=C(NCCCNC(=O)c1cccc(O)c1)NCc1ccccc1F | -1.58
CC(C)n1nc(Cn2cccc2)c2c1CN(C1CCOCC1)C2 | 23.3
Cc1cccc(CNC(=O)CC2CCN(Cc3ccccn3)CC2)n1 | 18.3
COc1ccc(OC2CCN(Cc3ccn(C)c(=O)c3)CC2)cc1 | 45.7
Cc1cnn(CC(=O)NCC2CCN(c3cc(Cl)ccc3C)C2)c1 (stereo unspecified) | -47.28
O=C(CNC(=O)C1CC1)NCc1ccc(Cl)s1 | -56.4
Cc1cc(NCc2ccc(S(N)(=O)=O)cc2)nc(C)n1 | 41.5
CC(C)N(C)CC(=O)Nc1ccc(-n2ccc(C(N)=O)n2)cc1 | 49.3
Cc1cnc(N2CCCC(c3ccccc3)C2)nc1-c1ccnn1C (stereo unspecified) | 71
CCC(C)(CNC(=O)c1ccon1)NC(=O)c1ccon1 (stereo unspecified) | -13.7
CC(C)n1ncc2cc(NC(=O)N3CCC(C(N)=O)C3)cnc21 (stereo unspecified) | 7.08
CS(=O)(=O)N1CCC(NC(=O)COc2ccc(Cl)cc2)CC1 | -61.4
Cc1noc(C)c1CN1CCO[C@H]2CN(Cc3cncn3C)C[C@H]21 | 18.5
OCC1CCCN1c1cc(NCc2ccsc2)ncn1 (stereo unspecified) | 43.2
Cc1cc2c(N3CCC(N(C)Cc4cnn(C)c4)CC3)ncnc2s1 | 75.7
Cc1cc(C)n(-c2cncc(N3CCN(C(=O)CN(C)C)CC3)n2)n1 | 52.6
CN(C)CCN(Cc1ccc(F)cc1)C(=O)c1ccn(C)c(=O)c1 | 39.1
CCc1noc(-c2cccc(OCC(=O)NC(C)C)c2)n1 | 48.7
CCCn1cc(S(=O)(=O)N(C)Cc2nonc2C)c(C)n1 | 3.48
O=C(C1CC1)N1CC[C@H]2[C@@H]1CCC(=O)N2c1ccccc1 | 12.1
Cc1ccc2c(c1)C(=O)NCC1(CCN(C(=O)c3cnccn3)CC1)O2 | -32.2

SMILES | INHIBITION [%]
O=C1CC(c2ccc(C(=O)O)cc2)c2c(sc3c2CCCC3)N1 (stereo unspecified) | 89.3
Cn1ccnc1CCNS(=O)(=O)c1cccnc1 | 38.6
CCc1nc(N2CCC3(CCC(=O)N(CCCO)C3)CC2)no1 | 35.6
CCOC(=O)CCCc1ccc2c(c1)CC(=O)N2 | 3.4
COCCO[C@@H]1CCN(c2cc(OC)ncn2)[C@H]1Cc1cnn(C)c1 | 14.6
O=C(NCCCN1CCOCC1)c1cccc(OCc2ccccc2)c1 | 30
COc1ccc(CCc2nnc(NC(=O)C3CC34CCC4)s2)cc1OC (stereo unspecified) | 4.32
Cc1ccccc1OC1CCN(CC(=O)Nc2c(C)nn(C)c2C)CC1 | 52.5
CCN1C(=O)CCC12CCC(NC(=O)c1cnccn1)CC2 (stereo unspecified) | -43
CC(c1ccccc1)N(C)C(=O)CN1CCCc2cccc(F)c21 (stereo unspecified) | 51.1
Cc1cnn(CC(C)NCc2nc(-c3ccsc3)oc2C)c1 (stereo unspecified) | -7.31
O=S(=O)(c1ccc(Cl)cc1)N1CCN(CCCn2ccnc2)CC1 | 76.7
O=S1(=O)c2ccccc2OCC2(CCN(CCO)CC2)CN1CC1CC1 | -8.94
O=C(Nc1ccccc1OCCc1ccccn1)N1CC[C@@H](O)C1 | -48.1
CN(C)S(=O)(=O)c1ccc2c(c1)N(Cc1nccn1C)CCC2 | 41.4
COCCN(Cc1ccncc1)C(=O)C1COc2ccccc2C1 (stereo unspecified) | 45.8
CCc1noc(C(C)N(C)CC(=O)Nc2c(C)cccc2C)n1 (stereo unspecified) | -8.69
Cn1cnc2c1CCN(Cc1cccc(C(=O)N3CCCCC3)c1)C2 | -40.01
Cn1cnc(S(=O)(=O)N2CCCc3c(F)cc(F)cc32)c1Cl | 30.3
NC(=O)NCC(=O)N1C[C@@H]2CC[C@H]1CN(C1Cc3ccccc3C1)C2 | 21
CC(C)COc1cncc(NCc2nnc3ccccn23)n1 | 64.3
Cc1ccc2oc(CNC(C)c3nnc4n3CCCC4)cc2c1 (stereo unspecified) | 50.1
CC(C(=O)NCc1cccs1)N1CCN(Cc2nccn2C)CC1 (stereo unspecified) | 46.4

SMILES | INHIBITION [%]
CCc1c(C(=O)N2CCN(C)[C@@H]3CS(=O)(=O)C[C@@H]32)[nH]c2ccccc12 | 60.1
CCc1nnc2n1CC(CNCc1nnc(C(C)(C)C)o1)CC2 (stereo unspecified) | 14.9
CC(C)(C)n1cc(C(=O)N2CCN(Cc3cccnc3)CC2)cn1 | -39.67
CN(CCC(C)(C)O)C(=O)C1CCC(=O)N(Cc2ccc(Cl)cc2)C1 (stereo unspecified) | 46.9
CNc1oc(COc2ccc3c(c2)OCO3)nc1C#N | 41.5
CCCn1nc(C(=O)N(C)Cc2cnn(C)c2)ccc1=O | 48.7
COc1cc(C(=O)N(Cc2cccs2)C2CC2)cc2c1OCCO2 | 47.4
CC(C(=O)NCc1ccc(N2CCNC(=O)C2)cc1)n1cncn1 (stereo unspecified) | 27.1
CCn1ccnc1CN1CCCC1c1noc(C2CC2)n1 (stereo unspecified) | 40.9
Cc1ccc(C(=O)N2CCN(C)C3(CCC(=O)N(C)CC3)C2)c(F)c1 (stereo unspecified) | 15.8
CC(=O)Nc1nc(C(=O)NCc2ccc(N3CCCCCC3)nc2)cs1 | 67.2
CC(NC(=O)NCCCN(C)S(C)(=O)=O)c1ccc(F)cc1 (stereo unspecified) | 58.5
Cc1c(C(=O)NC2CCCOc3cc(Cl)ccc32)cnn1C (stereo unspecified) | -25.8
Cc1ncc(C(=O)NCCNc2ncccc2C#N)s1 | -0.113
Cn1nc(Cn2ccnc2)c2c1CN(C(=O)c1ccoc1)C2 | 47.4
Cc1nn(CC(C)C)c(C)c1CC(=O)N1CCCC(CNS(C)(=O)=O)C1 (stereo unspecified) | 24.1
CN(CCC(=O)N1CCCC(Cc2cccnc2)C1)Cc1cccnc1 (stereo unspecified) | 38.2
CC(C)(Oc1ccc(F)cc1)C(=O)NCc1ccco1 | -0.797
CN(C)C(=O)CN1CCC2(COCc3cnc(-c4cccnc4)nc32)C1 (stereo unspecified) | 69.3
CCCN(CCC)S(=O)(=O)c1cc(NC(C)=O)ccc1C | 71.2
CC(C)c1noc(CN2CCC(C3CCCCCN3S(C)(=O)=O)CC2)n1 (stereo unspecified) | 34
Cc1nc2c(c(=O)n1C)CCN(C(=O)CCc1ccccc1O)CC2 | 14.3
CCNC(=O)[C@@H]1C[C@@H](N)CN1Cc1ccc(Sc2ccc(C)cc2)o1 | 77.7

SMILES | INHIBITION [%]
CN1CCC(NC(=O)[C@H]2CC[C@@H]3[C@@H](CCN3c3ncccn3)O2)CC1 | 18.5
COCC1CN(C(=O)COc2ccc(C)cc2)Cc2cn(C)nc21 (stereo unspecified) | 5.96
CC(NC(=O)N1CCSC(C)(C)C1)c1noc(-c2ccccc2)n1 (stereo unspecified) | 38.3
Cc1ccc(S(=O)(=O)N2C[C@@H]3C[C@@H](NC(=O)C(C)(C)C)[C@@H]3C2)cc1 | 44.9
CCc1ccc(S(=O)(=O)Nc2cc(C(=O)O)ccc2F)s1 | 13.85
COc1ccccc1OCCN(C)Cc1c(C2CC2)[nH]c2ncccc12 | 10.7
Cc1nc(C(=O)NC2CCN(CCOc3ccc(Br)cc3)CC2)cs1 | 85.4
CN(Cc1ccc(C#N)cc1)C(=O)c1ccnc(OC2CCC2)c1 | 51.4
COCC1(CNC(=O)Nc2cc(F)ccc2OC)CCCC1 | 51.4
Cc1ccc(F)c(NC(=O)CCC(=O)N(C)Cc2nc(C)c[nH]2)c1 | 53.9
Cn1nc(C(=O)NC2CCCCC2)cc1NC(=O)C1CC1 | 53.5
Brc1ccccc1-c1nnc(CNCCn2cccn2)o1 | 29.7
Cc1ccc(CN2CC[C@@H](O)[C@@H]2Cc2ccccc2)o1 | 42.3
Cn1cc(CN2CCCC23CCN(c2nc4ccccc4s2)CC3)cn1 | 47
COCC(=O)NCc1cc(=O)n2c(n1)CN(CC1CCOC1)CCC2 (stereo unspecified) | 37.5
CCc1cc(N2CCC(Nc3ccc4nnc(C)n4n3)CC2)ncn1 | 46.4
Cc1nnn2c1COCC(CNCc1nccs1)C2 (stereo unspecified) | -27.6
c1cnnc(N2CCCC(NCc3cccc4c3OCO4)C2)c1 (stereo unspecified) | 53.7
Cc1nnc2n1CCN(Cc1ncc(-c3ccccc3)o1)C2 | -25.4
O=C(Cc1ccc2c(c1)OCC2)Nc1nc(C(F)(F)F)n[nH]1 | 28.6
COC(=O)[C@H](C)NC(=O)COc1nn(C)c2nc(C)cc(C)c12 | -10.2
CC1CCN(c2nc3cn(-c4ccc5c(c4)OCO5)c(=O)c-3c[nH]2)CC1 | 23.5
Cc1cnc(NC2CCc3c(ccc(=O)n3C)C2)nc1 (stereo unspecified) | -14.3

SMILES | INHIBITION [%]
Cc1cnn(CC2CCCN2CC(=O)Nc2cc(C(C)C)no2)c1 (stereo unspecified) | -35.7
CCCNS(=O)(=O)c1ccc2[nH]c(=O)cc(C)c2c1 | 14.3
O=C(c1ccncc1)N1CCN2C[C@H](Oc3cccc(F)c3)C[C@H]2C1 | 15.3
Cc1ccc(F)c2c1CCCN2CC(=O)NC1CCS(=O)(=O)C1 (stereo unspecified) | 45
CCCS(=O)(=O)NCc1cccnc1Oc1ccc(C)nc1 | 1.93
COc1ccccc1-n1cc(C(=O)NCCn2nc(C)nc2C)cn1 | 32.8
CNC(=O)c1cccc(NC(=O)CN2CCCN(S(C)(=O)=O)CC2)c1 | -7.27
CC(=O)NCCNC(=O)CN1CCCC1Cn1nc(C)nc1C (stereo unspecified) | 1.56
COc1ccc(CN2CCCCCC2c2cccs2)c(OC)c1 (stereo unspecified) | 10.2
CC(C)NC(=O)CC1COC2(CCN(Cc3cccnc3)CC2)C1 (stereo unspecified) | 13.7
CC(=O)N1CCC2(CC1)CN(C(=O)[C@@H]1CSCN1)c1ccc(Cl)cc12 | 30.5
CCC(=O)NC1CCCN(C(=O)c2ccc(OCC3CC3)nc2)C1 (stereo unspecified) | 78.8
Cc1cc(C(=O)N2CCN(Cc3ccco3)C(CCO)C2)cc(=O)[nH]1 (stereo unspecified) | 52.1
c1cnc(N2CCO[C@H]3CN(CC4CC4)C[C@H]32)nc1 | 35.2
Cc1nc(CN2C(=O)CC3(CCN(C(N)=O)CC3)c3ccccc32)cs1 | 36.4
c1cc(-c2cnc(NC3CC3)nc2[C@H]2CCCO2)ccn1 | -12.3
c1ccc(-c2nc3c(c(NCCn4cccc4)n2)CCNCC3)nc1 | 66.5
O=C(c1nc(Cc2c[nH]c3ccccc23)no1)N1CCCC1 | 25.2
CCOCCn1nc(C)cc1C(=O)N1CCC2(CC1)[C@H](O)C[C@@H]2OCC | 9.63
